Screening data from PubChem.
aSyn UTR inh: 5' untranslated region of α-synuclein, MLPCN primary screen; 0.82% of 300,000 active; alpha-synuclein 5'UTR reporter, inhibitor activity; inhibition, % (tested at 7.5 µM); in the data active means inhibition above about 60%;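 further: H4 neuroglioblastoma cells stably carrying SNCA 5'UTR luciferase fusion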
BaF3 tox: parental Ba/F3 viability inhibition as JAK2V617F counter-screen. CellTiter-Glo ATP luminescence. 1.1% of 220,000 active. inhibition, % at 5.6 µM;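 active means inhibition above a per-campaign cutoff, the mean inhibition of all tested compounds plus 3 SD, cut at about 27% in these data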
APP transl inh: APP translation inhibition; SH-SY5Y APP 5'UTR-luciferase reporter, luminescence; inhibition, % at 2 µM; 0.82% of 190,000 active; AID 1285;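 active means inhibition above a set limit, derived from the sample mean plus 3 SD, cut at about 45% in these data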
Ba/F3 V617F tox: lowers viability of Ba/F3 cells expressing EpoR and JAK2V617F; ATP luminescence; inhibition, % at 5.6 µM; 1.1% of 220,000 active; AID 1446;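 active means inhibition above the campaign mean plus 3 SD over all tested compounds, cut at about 24% in these data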;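 further: cytokine-independent growth of Ba/F3 cells driven by EpoR plus mutant JAK2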
KLF5 inh: inhibitors of KLF5 expression. inhibition, % at 5 µM. DLD-1 KLF5 promoter-luciferase reporter, luminescence. 0.23% of 290,000 active. AID 1700;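 active means inhibition above a per-plate limit of that plate's mean compound inhibition plus 3 SD, cut at about 60% in these data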;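 further: higher means less KLF5 promoter-driven luciferase light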
IEC-6 cytotox: counter-screen for KLF5 inhibitors: cytotoxicity in IEC-6 cells; IEC-6 cytotoxicity, luminescence viability; 0.78% of 290,000 active; inhibition, % at 5 µM; AID 1825; in the data active means inhibition above about 22%
BaF3 tox 2: reduces parental Ba/F3 viability, JAK2V617F counter-screen; CellTiter-Glo luminescence; cells kept alive by added IL-3; shares compounds with Ba/F3 V617F tox; 31% of 580 active; AID 1520; inhibition, % at 5.6 µM;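 active means cell growth inhibition above the hit limit set in the earlier mutant JAK2 cell screen, cut at about 27% in these data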
JAK2V617F conf: Ba/F3 EpoR-JAK2V617F viability loss, confirmation. AID 1521. inhibition, % at 5.6 µM. 66% of 580 active. CellTiter-Glo luminescence. shares compounds with Ba/F3 V617F tox;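 active means mean inhibition above the hit cutoff derived in the earlier primary screen, cut at about 25% in these data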;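 further: higher means lower luminescence from reduced cell ATP and viability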
Hits are given with their value; – = inactive; · = no result given. Most compounds without a hit are left out; they make up all but 2.2% or so of the library.

SMILES	aSyn UTR inh	BaF3 tox	APP transl inh	Ba/F3 V617F tox	KLF5 inh	IEC-6 cytotox	BaF3 tox 2	JAK2V617F conf
NC(=O)c1ccc[n+](CC(=O)c2ccc(NC(=O)c3ccccc3)cc2)c1	–	·	·	·	–	–	·	·
CNCCCCOc1ccc(C(C)(C)C)cc1Cl	–	–	–	–	–	–	·	·
O=C(Nc1cc(S(=O)(=O)N2CCCCC2)ccc1Cl)c1ccccc1NS(=O)(=O)c1ccc(F)cc1	63	–	–	28	–	–	70	79
O=C(c1ccc2c(c1)N(Cc1ccccc1)C(=O)CS2)N1CCOCC1	–	–	–	–	–	–	·	·
CCn1cc(CN2CCN(Cc3ccc(C)o3)C(CCO)C2)c2ccccc21 (configuration not stated)	–	–	–	44	–	–	–	–
OC1(c2cccs2)CN(c2ccc(Cl)cc2)C2=[N+]1CCCS2 (configuration not stated)	–	–	–	–	–	–	·	·
Cc1ccc(Cl)cc1N1CCN(CC(=O)NC2CCCc3ccccc32)CC1 (configuration not stated)	–	–	–	58	–	–	–	–
O=C(NCCCCCCNC(=O)OCCO)OCCO	–	–	–	84	–	–	–	–
CCC(C)N1C(=O)S/C(=C/c2ccc3c(c2)n(C)c(=O)n3C)C1=O (configuration not stated)	–	–	–	67	–	–	–	–
Cc1cc(Cl)n2c(nc3cc(F)c(F)cc32)c1C#N	–	–	88	48	–	–	33	93
O=C(/C=C1\NC2(CCCC2)Cc2ccccc21)C(=O)N/N=C/c1ccc(O)c(O)c1	–	–	–	45	–	–	–	95
CC1CCN(Cc2c(C(=O)N/N=C/c3ccc(OC(C)C)cc3)nnn2-c2nonc2N)CC1	–	·	·	·	–	–	·	·
CCC(CC)COC(=O)C1=C(C)NC(=O)NC1c1ccc2c(c1)OCO2 (configuration not stated)	–	·	·	·	–	–	·	·
O=Cc1ccc(Sc2nnc(-c3ccccc3)o2)c([N+](=O)[O-])c1	–	–	–	–	–	–	·	·
O=C(CN1CCN(c2ccccc2Cl)CC1)NC1CCCc2ccccc21 (configuration not stated)	–	–	–	–	–	–	·	·
COc1ccc(C)cc1S(=O)(=O)N1CCC(C(=O)N2CCN(C)CC2)CC1	–	–	–	–	–	–	·	·
COc1ccc(OC)c(NC(=O)c2cc(OC(C)=O)cc(C(=O)Nc3cc(OC)ccc3OC)c2)c1	–	·	·	·	–	–	·	·
COc1ccc(NC(=O)CSCC(=O)OCc2cccc(OC)c2OC)cc1	–	·	·	·	·	·	·	·
COc1cc2c(ccc3cc(OC)c(OC)c(O)c32)cc1O	–	·	·	·	·	·	·	·
COc1cccc(CNC(=O)c2cc3oc4ccccc4c3n2C)c1OC	–	–	–	–	–	–	·	·
CC1(C)CC[C@]2(CO)[C@@H](O)C[C@]3(C)C(=CCC4[C@@]5(C)CC[C@H](O)C(C)(C)C5CC[C@]43C)[C@@H]2C1 (some centres not stated)	–	·	·	·	·	·	·	·
COc1ccccc1C(=O)NC(=O)COC(=O)CCNS(=O)(=O)c1ccccc1	–	·	·	·	·	·	·	·
Cc1ccc2c(CC(=O)NCc3ccco3)coc2c1C	–	–	–	35	–	–	–	–
Cc1cccc(NC(=O)c2cnn3ccccc23)c1C	–	–	·	28	–	–	–	25
N#C/C(=C\c1ccc(O)c(O)c1)S(=O)(=O)c1ccccc1	–	–	–	24	–	–	–	–
COc1cccc(/C=N/NC(=O)c2c(C)nc3ccc(Br)cn23)c1O	71	–	61	24	–	–	62	66
O=C(CSc1ccc2ccccc2c1)NCCc1ccc(O)c(O)c1	–	–	–	52	–	–	51	93
Brc1ccc(-c2cnc3n2CCCC3)cc1	–	–	–	–	–	–	·	·
O=C(CSc1cccc[n+]1[O-])N1CCCCCC1	–	–	–	–	–	–	·	·
O=C(NNC(=S)Nc1ccc(Cl)c(Cl)c1)c1ccccn1	68	–	–	32	–	–	51	47
